Experimental findings from PMC5540273 (PLoS ONE, 2017) are described below.

Structures are written as SMILES.
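Also: KINOMEscan kinase panel screen.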

In this assay the test system is MARK4. The note with it: concentration: 1 μM, replicates: in singlicate; n = 1.
For `O=C(Nc1cccc(-c2nn3ncccc3c2-c2ccnc(Nc3cccc(C(F)(F)F)c3)n2)c1)c1c(F)cccc1F` [GSK299495], the “%Inh” value is on record as 0%.
To `O=C(c1ccc(-c2cc(-c3c[nH]nc3-c3ccccn3)ccn2)cc1)N1CCOCC1` [GW812171] belongs 11%.
To `Cc1cccc(Cn2ccn3c(=O)cc(N4CCOCC4)nc23)c1` [GSK2297542] belongs 10%.
As for `NS(=O)(=O)c1cccc(-c2ccc3ncc(N4CCOCC4)nc3c2)c1` [GSK1535721], the “%Inh” value is reported as 0%.
To `CCc1ccnc(/C=C/c2n[nH]c3cc(Sc4ccccc4C(=O)NC)ccc23)c1` belongs 21%; to `O=c1cc(N2CCOCC2)nc2n(Cc3cccc(C(F)(F)F)c3)ccn12` [GSK2297543], 12%; to `COC(=O)Nc1nc2cc(Oc3ccc(NC(=O)Nc4cc(F)ccc4F)cc3)ccc2[nH]1.Cl` [GW701424], 0%.
To `NS(=O)(=O)CCc1cccc(Nc2nccc(-c3c(-c4cccc(NC(=O)c5c(F)cccc5F)c4)nn4ccccc34)n2)c1` [GSK336735] belongs 26%; to `O=C(NCCNc1ccnc(Nc2ccc(F)cc2)n1)c1cc2ccccc2s1` [GSK1379874], 0%; to `CC(C)(C)n1cnc2c(N)ncnc21` [SKF-97359], 3%.
To `COc1cc2c(cc1OC[C@@H](O)CO)ncc1c3ccc(C#N)cc3[nH]c21` belongs 0%; to `O=C(NCCNc1ccnc(Nc2ccc(F)cc2)n1)Nc1ccccc1F` [GSK1379880], 0%; to `Fc1ccc(-c2ncn(CCCN3CCOCC3)c2-c2ccccn2)cc1` [SB-211742], 24%.
For `O=C(Nc1n[nH]c2cc(-c3cccc(F)c3)ccc12)C1CC1` [SB-735464], the “%Inh” value was found to be 5%.
To `Cc1nnc(-c2ccc(C)c(-c3ccc(C(=O)Nc4ccc(NS(C)(=O)=O)cc4)cc3)c2)o1` [GW702865] belongs 10%; to `CNc1ncnc2[nH]ncc12` [SKF-18355], 59%; to `Cc1cccc(-c2nc(-c3ccc(S(C)(=O)=O)cc3)sc2-c2ccncc2)c1`, 31%.
To `Nc1nc(-c2ccc3c(N)n[nH]c3c2)cc(N2CCCC2)n1` [GSK2227430] belongs 6%; to `Fc1ccc(-c2ncn(CCCN3CCOCC3)c2-c2cccnc2)cc1` [SB-211743], 16%.
Turning to `[2H]C([2H])(c1cccc(C(F)(F)F)c1C)n1ccn2c(=O)nc(N3CCOCC3)cc12` [GSK2336394], the “%Inh” value was 2%.
To `c1ccc(-c2cc(-c3c[nH]nc3-c3ccccn3)ccn2)cc1` [GW576604] belongs 0%; to `CCc1nc(-c2cccc(C)c2)c(-c2ccnc(NCc3ccccc3)c2)s1`, 0%.
On to `Cn1ccc2ncnc(Oc3ccc(NC(=O)Nc4ccncc4)c(Cl)c3)c21`, for which the “%Inh” value is 0%.
To `COCCNC(=O)c1ccc(-c2cc(C(=O)NC3CC3)cc(F)c2C)cc1` [GW868318] belongs 9%; to `O=C1NC(=O)C(N2CCc3ccccc32)=C1c1cccc(Cl)c1` [SB-408010], 0%; to `CN(C1=C(c2ccccc2)C(=O)NC1=O)c1ccccc1` [SB-334860], 0%.
To `NCC(NC(=O)c1cc(-c2cn[nH]c2)c(-c2ccnc3[nH]ccc23)s1)c1ccccc1.O=C(O)C(F)(F)F.O=C(O)C(F)(F)F` (stereo not shown) [GSK1325775] belongs 0%; to `COc1ccc(Nc2nccc(N3CCC(NC(=O)Nc4cccc(C(C)=O)c4)C3)n2)cc1` (stereo not shown) [GSK1379731], 10%.
Regarding `Cn1cc(-c2ccc3c(c2)CCN3C(=O)Cc2ccccc2Cl)c2c(N)ncnc21` [GSK2608885], the “%Inh” value was determined as 19%.
To `O=c1cc(N2CCOCC2)nc2n(Cc3cccc(F)c3)ccn12` [GSK2297430] belongs 10%.
To `CN(C(=O)c1ccc(-c2cc(-c3c[nH]nc3-c3ccccn3)ccn2)cc1)C1CCOCC1` [GW810083] belongs 30%; to `CC(=O)Nc1ccc(COc2ccc(Nc3ccnc4cc(-c5ccccn5)ccc34)cc2)cc1.Cl` [GW440148], 0%.
To `NS(=O)(=O)c1cccc(-c2ccc3nccc(-c4cccc(S(N)(=O)=O)c4)c3c2)c1` [GW867253] belongs 25%.
Turning to `N#Cc1c(N2CCOCC2)sc(-c2ccn[nH]2)c1-c1ccc(Cl)cc1`, the “%Inh” value stood at 0%.
